Laboratory results from PMC7862700, “An all-to-all approach to the identification of sequence-specific readers for epigenetic DNA modifications on cytosine”.

Legend:
Experiment in all cases: DAPPL (digital affinity profiling via proximity ligation, sequencing); 10 mM Tris-HCl pH 7.5, 50 mM NaCl, 1 mM DTT, 4% glycerol, room temperature, 30 min; GST-TFs on glutathione beads, 16-mer random dsDNA library, 0.1% formaldehyde crosslink after washing; high values mean tight binding
Details in all cases: protein: recombinant; tags: N-terminal GST; dsDNA, one strand shown
FLI1 = biological target: T1, FLI1 (Homo sapiens, UniProt Q01543 1-452)
T1 sequence: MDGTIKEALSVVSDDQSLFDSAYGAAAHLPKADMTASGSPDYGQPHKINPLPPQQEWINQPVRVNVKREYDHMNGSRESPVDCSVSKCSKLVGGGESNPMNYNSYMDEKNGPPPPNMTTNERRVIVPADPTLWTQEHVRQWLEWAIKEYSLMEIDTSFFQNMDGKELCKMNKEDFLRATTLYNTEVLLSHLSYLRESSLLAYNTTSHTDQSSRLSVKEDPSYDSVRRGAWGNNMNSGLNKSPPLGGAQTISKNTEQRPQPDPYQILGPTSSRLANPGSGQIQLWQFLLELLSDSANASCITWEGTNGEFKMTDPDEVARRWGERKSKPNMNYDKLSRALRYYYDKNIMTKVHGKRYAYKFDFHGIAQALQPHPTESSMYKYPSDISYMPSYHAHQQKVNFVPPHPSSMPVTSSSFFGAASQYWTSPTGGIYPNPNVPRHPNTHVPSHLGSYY
Outline: (§1)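 The binding signal reported is, for every hexamer, its read frequency for a factor over its read frequency for the tag-only sample. Reads came from pools of yeast-expressed, GST-fused human transcription factors on glutathione beads, barcoded with DNA and mixed with that sample, which were incubated with 200 nmole of a random double-stranded 16-mer DNA library in Tris/NaCl/DTT/glycerol buffer at room temperature for 30 min. After washing, the pools were crosslinked with 0.1% formaldehyde, proximity-ligated with BsaI/T4 ligase for 1 h at 37 °C, PCR-amplified and sequenced on an Illumina NextSeq500.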

ELK1 = biological target: T2, ELK1 (Homo sapiens, UniProt P19419 1-428)
T2 sequence: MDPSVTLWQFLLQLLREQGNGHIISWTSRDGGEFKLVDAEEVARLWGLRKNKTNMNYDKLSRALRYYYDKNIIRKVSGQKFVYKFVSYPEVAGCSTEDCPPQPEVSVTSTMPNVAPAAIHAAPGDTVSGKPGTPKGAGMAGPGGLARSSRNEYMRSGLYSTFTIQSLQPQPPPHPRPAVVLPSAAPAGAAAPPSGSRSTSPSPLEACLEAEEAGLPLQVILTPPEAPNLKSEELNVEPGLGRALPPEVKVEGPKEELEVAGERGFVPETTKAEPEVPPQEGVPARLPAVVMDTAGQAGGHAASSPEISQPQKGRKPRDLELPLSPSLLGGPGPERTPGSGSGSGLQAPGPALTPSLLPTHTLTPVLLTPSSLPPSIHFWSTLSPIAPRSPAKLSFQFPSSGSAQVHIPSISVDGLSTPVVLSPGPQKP
Outline: as §1

GABPA = biological target: T3, GABPA (Homo sapiens, UniProt Q06546 1-454)
T3 sequence: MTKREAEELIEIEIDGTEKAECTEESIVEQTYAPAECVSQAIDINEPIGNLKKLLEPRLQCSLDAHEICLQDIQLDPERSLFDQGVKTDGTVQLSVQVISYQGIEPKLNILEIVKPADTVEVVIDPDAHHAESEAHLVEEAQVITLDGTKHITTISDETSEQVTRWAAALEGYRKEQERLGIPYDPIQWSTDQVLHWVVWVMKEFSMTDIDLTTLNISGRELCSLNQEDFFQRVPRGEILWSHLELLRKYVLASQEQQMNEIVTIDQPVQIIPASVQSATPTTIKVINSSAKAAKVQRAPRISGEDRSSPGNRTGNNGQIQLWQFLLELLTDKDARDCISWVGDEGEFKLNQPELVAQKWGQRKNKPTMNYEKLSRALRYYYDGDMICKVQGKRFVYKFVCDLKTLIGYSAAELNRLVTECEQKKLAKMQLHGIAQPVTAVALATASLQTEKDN
Outline: as §1

ERG = biological target: T4, ERG (Homo sapiens, UniProt P11308 1-479)
T4 sequence: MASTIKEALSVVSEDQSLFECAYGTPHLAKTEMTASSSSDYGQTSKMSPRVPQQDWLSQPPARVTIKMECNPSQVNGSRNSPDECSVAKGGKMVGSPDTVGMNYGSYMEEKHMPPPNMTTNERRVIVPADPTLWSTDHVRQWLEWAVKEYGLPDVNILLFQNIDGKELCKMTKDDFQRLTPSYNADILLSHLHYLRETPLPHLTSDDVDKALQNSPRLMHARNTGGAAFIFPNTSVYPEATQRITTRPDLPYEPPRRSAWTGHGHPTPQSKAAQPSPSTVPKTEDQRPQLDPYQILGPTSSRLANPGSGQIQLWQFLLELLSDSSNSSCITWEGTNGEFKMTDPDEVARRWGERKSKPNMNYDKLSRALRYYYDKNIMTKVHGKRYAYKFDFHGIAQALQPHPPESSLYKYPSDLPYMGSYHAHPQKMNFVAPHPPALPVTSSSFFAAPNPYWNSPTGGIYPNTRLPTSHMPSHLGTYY
Outline: as §1

ELF1 = ELF1 (Homo sapiens, UniProt P32519 1-619)
ELF1, sequence (P32519 whole entry): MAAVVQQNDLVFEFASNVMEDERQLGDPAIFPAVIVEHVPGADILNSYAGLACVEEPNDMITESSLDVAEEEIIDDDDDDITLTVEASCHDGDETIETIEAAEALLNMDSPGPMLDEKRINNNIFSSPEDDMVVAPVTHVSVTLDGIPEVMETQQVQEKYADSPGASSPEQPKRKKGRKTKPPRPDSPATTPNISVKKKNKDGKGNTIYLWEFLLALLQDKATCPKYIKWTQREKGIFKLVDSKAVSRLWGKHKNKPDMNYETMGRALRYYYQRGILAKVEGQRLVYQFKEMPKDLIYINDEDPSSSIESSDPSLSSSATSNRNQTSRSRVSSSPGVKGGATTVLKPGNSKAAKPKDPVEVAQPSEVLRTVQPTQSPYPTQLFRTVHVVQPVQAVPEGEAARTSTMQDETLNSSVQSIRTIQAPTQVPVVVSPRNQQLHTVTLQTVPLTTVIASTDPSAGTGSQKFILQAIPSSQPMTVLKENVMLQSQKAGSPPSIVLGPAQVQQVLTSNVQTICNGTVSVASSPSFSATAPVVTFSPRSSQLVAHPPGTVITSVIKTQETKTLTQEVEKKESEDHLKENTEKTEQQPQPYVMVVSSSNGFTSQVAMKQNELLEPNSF
Outline: as §1

EHF = biological target: T5, EHF (Homo sapiens, UniProt Q9NZC4 1-300)
T5 sequence: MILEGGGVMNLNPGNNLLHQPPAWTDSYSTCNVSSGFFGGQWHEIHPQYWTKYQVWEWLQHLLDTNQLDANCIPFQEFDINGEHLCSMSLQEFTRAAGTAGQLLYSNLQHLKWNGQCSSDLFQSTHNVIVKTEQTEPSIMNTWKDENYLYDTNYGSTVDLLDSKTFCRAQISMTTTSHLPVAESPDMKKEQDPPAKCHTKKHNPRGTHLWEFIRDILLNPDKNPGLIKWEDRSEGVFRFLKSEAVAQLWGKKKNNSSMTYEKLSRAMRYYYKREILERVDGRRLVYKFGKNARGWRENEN
Outline: as §1

SPI1 = SPI1 (Homo sapiens, UniProt P17947 1-270)
Outline: as §1

SPIB = SPIB (Homo sapiens, UniProt Q01892 1-262)
SPIB, sequence (Q01892 whole entry): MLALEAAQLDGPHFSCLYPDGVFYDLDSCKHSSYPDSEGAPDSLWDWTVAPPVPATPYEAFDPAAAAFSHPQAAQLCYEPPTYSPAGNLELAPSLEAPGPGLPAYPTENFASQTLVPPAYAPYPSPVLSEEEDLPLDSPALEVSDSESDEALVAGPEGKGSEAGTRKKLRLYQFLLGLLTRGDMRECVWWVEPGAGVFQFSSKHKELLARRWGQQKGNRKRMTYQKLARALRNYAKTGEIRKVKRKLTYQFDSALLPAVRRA
Outline: as §1

ELK3 = biological target: T6, ELK3 (Homo sapiens, UniProt P41970 1-407)
T6 sequence: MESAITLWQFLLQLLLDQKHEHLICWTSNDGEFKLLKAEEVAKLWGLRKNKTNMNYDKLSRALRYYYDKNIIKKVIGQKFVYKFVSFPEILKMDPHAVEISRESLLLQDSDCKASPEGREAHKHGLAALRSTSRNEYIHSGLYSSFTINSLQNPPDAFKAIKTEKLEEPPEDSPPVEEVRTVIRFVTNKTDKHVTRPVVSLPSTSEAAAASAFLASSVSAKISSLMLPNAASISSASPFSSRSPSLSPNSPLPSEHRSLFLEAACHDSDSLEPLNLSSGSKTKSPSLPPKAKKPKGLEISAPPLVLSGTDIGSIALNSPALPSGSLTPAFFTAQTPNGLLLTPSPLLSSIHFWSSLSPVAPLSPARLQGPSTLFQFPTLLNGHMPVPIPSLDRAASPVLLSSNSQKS
Outline: as §1

## AGCTTA
FLI1
  binding signal: 1.06 fold enrichment (6-mer frequency, TF over GST control)
ELK1
  binding signal: 1.12 fold enrichment (6-mer frequency, TF over GST control)
GABPA
  binding signal: 1.12 fold enrichment (6-mer frequency, TF over GST control)
ERG
  binding signal: 1.13 fold enrichment (6-mer frequency, TF over GST control)
ELF1
  binding signal: 1.11 fold enrichment (6-mer frequency, TF over GST control)
EHF
  binding signal: 1.1 fold enrichment (6-mer frequency, TF over GST control)
SPI1
  binding signal: 1.14 fold enrichment (6-mer frequency, TF over GST control)
SPIB
  binding signal: 1.21 fold enrichment (6-mer frequency, TF over GST control)
ELK3
  binding signal: 1.11 fold enrichment (6-mer frequency, TF over GST control)

## CTTAGC
FLI1
  binding signal: 1.22 fold enrichment (6-mer frequency, TF over GST control)
ELK1
  binding signal: 1.17 fold enrichment (6-mer frequency, TF over GST control)
GABPA
  binding signal: 1.26 fold enrichment (6-mer frequency, TF over GST control)
ERG
  binding signal: 1.22 fold enrichment (6-mer frequency, TF over GST control)
ELF1
  binding signal: 1.22 fold enrichment (6-mer frequency, TF over GST control)
EHF
  binding signal: 1.25 fold enrichment (6-mer frequency, TF over GST control)
SPI1
  binding signal: 1.21 fold enrichment (6-mer frequency, TF over GST control)
SPIB
  binding signal: 1.21 fold enrichment (6-mer frequency, TF over GST control)
ELK3
  binding signal: 1.22 fold enrichment (6-mer frequency, TF over GST control)

## CTCTCT
FLI1
  binding signal: 1.77 fold enrichment (6-mer frequency, TF over GST control)
ELK1
  binding signal: 1.78 fold enrichment (6-mer frequency, TF over GST control)
GABPA
  binding signal: 1.56 fold enrichment (6-mer frequency, TF over GST control)
ERG
  binding signal: 1.62 fold enrichment (6-mer frequency, TF over GST control)
ELF1
  binding signal: 1.76 fold enrichment (6-mer frequency, TF over GST control)
EHF
  binding signal: 1.66 fold enrichment (6-mer frequency, TF over GST control)
SPI1
  binding signal: 1.53 fold enrichment (6-mer frequency, TF over GST control)
SPIB
  binding signal: 1.56 fold enrichment (6-mer frequency, TF over GST control)
ELK3
  binding signal: 1.49 fold enrichment (6-mer frequency, TF over GST control)

## CCCGAC
FLI1
  binding signal: 1.31 fold enrichment (6-mer frequency, TF over GST control)
ELK1
  binding signal: 1.28 fold enrichment (6-mer frequency, TF over GST control)
GABPA
  binding signal: 1.39 fold enrichment (6-mer frequency, TF over GST control)
ERG
  binding signal: 1.43 fold enrichment (6-mer frequency, TF over GST control)
ELF1
  binding signal: 1.42 fold enrichment (6-mer frequency, TF over GST control)
EHF
  binding signal: 1.31 fold enrichment (6-mer frequency, TF over GST control)
SPI1
  binding signal: 1.29 fold enrichment (6-mer frequency, TF over GST control)
SPIB
  binding signal: 1.44 fold enrichment (6-mer frequency, TF over GST control)
ELK3
  binding signal: 1.43 fold enrichment (6-mer frequency, TF over GST control)

## AAAAAG
FLI1
  binding signal: 1.18 fold enrichment (6-mer frequency, TF over GST control)
ELK1
  binding signal: 1.18 fold enrichment (6-mer frequency, TF over GST control)
GABPA
  binding signal: 1.25 fold enrichment (6-mer frequency, TF over GST control)
ERG
  binding signal: 1.19 fold enrichment (6-mer frequency, TF over GST control)
ELF1
  binding signal: 1.13 fold enrichment (6-mer frequency, TF over GST control)
EHF
  binding signal: 1.22 fold enrichment (6-mer frequency, TF over GST control)
SPI1
  binding signal: 1.72 fold enrichment (6-mer frequency, TF over GST control)
SPIB
  binding signal: 1.29 fold enrichment (6-mer frequency, TF over GST control)
ELK3
  binding signal: 1.2 fold enrichment (6-mer frequency, TF over GST control)

## TTGGTG
FLI1
  binding signal: 1.35 fold enrichment (6-mer frequency, TF over GST control)
ELK1
  binding signal: 1.21 fold enrichment (6-mer frequency, TF over GST control)
GABPA
  binding signal: 1.42 fold enrichment (6-mer frequency, TF over GST control)
ERG
  binding signal: 1.23 fold enrichment (6-mer frequency, TF over GST control)
ELF1
  binding signal: 1.3 fold enrichment (6-mer frequency, TF over GST control)
EHF
  binding signal: 1.43 fold enrichment (6-mer frequency, TF over GST control)
SPI1
  binding signal: 1.22 fold enrichment (6-mer frequency, TF over GST control)
SPIB
  binding signal: 1.22 fold enrichment (6-mer frequency, TF over GST control)
ELK3
  binding signal: 1.55 fold enrichment (6-mer frequency, TF over GST control)

## ACCTGC
FLI1
  binding signal: 1.37 fold enrichment (6-mer frequency, TF over GST control)
ELK1
  binding signal: 1.52 fold enrichment (6-mer frequency, TF over GST control)
GABPA
  binding signal: 1.39 fold enrichment (6-mer frequency, TF over GST control)
ERG
  binding signal: 1.39 fold enrichment (6-mer frequency, TF over GST control)
ELF1
  binding signal: 1.54 fold enrichment (6-mer frequency, TF over GST control)
EHF
  binding signal: 1.67 fold enrichment (6-mer frequency, TF over GST control)
SPI1
  binding signal: 1.46 fold enrichment (6-mer frequency, TF over GST control)
SPIB
  binding signal: 1.39 fold enrichment (6-mer frequency, TF over GST control)
ELK3
  binding signal: 1.33 fold enrichment (6-mer frequency, TF over GST control)
